In PubChem BioAssay (EPA / NIEHS):
Records with an inconclusive call do not appear. Activity calls are given as the source filed them. Rule for the calls, unless noted: active = hit-call score of the fitted dose curve at least 0.9, where 1 is the maximum; inactive = score below 0.9.

Assays:
[1] = CCTE_Harrill_HTTr_Viability_MCF7: CCTE's 6-hour Cell Viability Assessment for the High-Throughput Transcriptomics (HTTr) Platform, in MCF-7 cells cultured in DMEM + 10% fetal bovine serum, Harrill Lab (AID 2284010)
In short: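 Propidium iodide exclusion, imaged by high-content analysis, gauged viability after a six-hour exposure across eight concentrations. Cells were MCF-7 grown in DMEM with 10% fetal bovine serum; fits run in both directions against DMSO.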

[2] = CCTE_Harrill_HTTr_Apoptosis_MCF7: CCTE's 6-hour Apoptosis Assessment for the High-Throughput Transcriptomics (HTTr) Platform, in MCF-7 cells cultured in DMEM + 10% fetal bovine serum, Harrill Lab (AID 2284011)
In short: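 MCF-7 (DMEM + 10% FBS), 384-well; 8-pt dilution series, 6 h chemical exposure; caspase-3/7 activation via CellEvent Caspase 3/7 Green, HCI; bidirectional fit vs DMSO.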

[3] = CCTE_Harrill_HTTr_CellCount_MCF7: CCTE's Cell Proliferation Assessment for the High-Throughput Transcriptomics (HTTr) Platform, Harrill Lab (AID 2284012; active = hit-call score of the fitted dose curve at least 0.9, where 1 is the maximum;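 note: cells exposed to compound for six hours; intended direction is loss of nuclei count meaning fewer cells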)
In short: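 Cell count from high-content imaging of Hoechst-labeled nuclei serves as viability/growth readout. Chemicals were applied to MCF-7 cells in eight concentrations for six hours, with fitting in both directions relative to DMSO.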

Structure (SMILES)	outcome [1]	outcome [2]	outcome [3]	AC50 [1]
O=C(O)COCCN1CCN(C(c2ccccc2)c2ccc(Cl)cc2)CC1 (centres undefined)	inactive	inactive	inactive	–
O=C(O)c1ccc(C(=O)O)cc1	inactive	inactive	inactive	–
CC(C)C[C@H]1C(=O)N2CCC[C@H]2[C@]2(O)O[C@](NC(=O)[C@@H]3C=C4c5cccc6[nH]c(Br)c(c56)C[C@H]4N(C)C3)(C(C)C)C(=O)N12	inactive	–	inactive	–
CCN(CC)c1ccc2c(-c3ccccc3C(=O)O)c3ccc(=[N+](CC)CC)cc-3oc2c1	–	–	inactive	0.394 µM (active)
CNCCCC12CCC(c3ccccc31)c1ccccc12	–	–	inactive	47.3 µM (active)
CCCCCCCCC	inactive	inactive	inactive	–
OCCOCCOCCOCCO	inactive	inactive	inactive	–
N#Cc1ccccc1	inactive	–	inactive	–
CCCCCC(CO)CCC (centres undefined)	inactive	inactive	inactive	–
CCC(C)CCCC(C)(C)O (centres undefined)	inactive	–	inactive	–
Cc1ccc(O)c(C(C)(C)C)c1	inactive	–	inactive	–
O=C(O)c1cn(C2CC2)c2cc(N3CCNCC3)c(F)cc2c1=O	inactive	inactive	inactive	–
CC1CC(OC(=O)c2ccccc2O)CC(C)(C)C1 (centres undefined)	inactive	–	inactive	–
CC1(C)[C@H]2CC[C@]1(C)[C@H](O)C2	inactive	inactive	inactive	–
CC(=O)OCCOC(C)=O	inactive	inactive	inactive	–
CC(=O)/C=C/C1=C(C)CCCC1(C)C	inactive	–	inactive	–
C=C(C)[C@@H]1CC[C@@H](C)C[C@@H]1O	inactive	–	inactive	–
CC(C)Oc1ccccc1O	inactive	–	inactive	–
CCCCCCCCCC=O	inactive	inactive	inactive	–

Structure (SMILES)	outcome [1]	outcome [2]	outcome [3]	AC50 [1]
COc1cc2ncnc(Nc3cccc(Cl)c3)c2cc1OC	inactive	–	inactive	–
CC(=O)C(=O)O	inactive	inactive	inactive	–
Clc1ccc(Cl)c(Cl)c1Cl	inactive	inactive	inactive	–
CC(C)[C@H]1CC[C@@H](C)CC1=O	inactive	–	inactive	–
Cc1c(Cl)c(=O)oc2cc(O)ccc12	inactive	inactive	inactive	–
CCCCCCCCCCCCCC(=O)O	inactive	–	inactive	–
O=C1C(c2[nH]c3ccc(S(=O)(=O)O)cc3c2O)=Nc2ccc(S(=O)(=O)O)cc21	inactive	–	inactive	–
CCN(CC)CCOC(=O)c1ccc(N)cc1	inactive	–	inactive	–
CC(c1cc2ccccc2s1)N(O)C(N)=O (centres undefined)	inactive	–	inactive	–
CCCCCCCCCCCCCCCC(=O)O	inactive	inactive	inactive	–
O=[N+]([O-])c1cc(C(F)(F)F)ccc1Cl	inactive	–	inactive	–
O=C(O)Cc1cccc2ccccc12	inactive	inactive	inactive	–
CNC(=O)Oc1ccc2c(c1)[C@]1(C)CCN(C)[C@@H]1N2C	inactive	–	inactive	–
CCCc1c(OCCCOc2ccc(OCC(=O)O)cc2)ccc(C(C)=O)c1O	inactive	inactive	inactive	–
C#C[C@]1(O)CC[C@H]2[C@@H]3CCC4=Cc5oncc5C[C@]4(C)[C@H]3CC[C@@]21C	inactive	inactive	inactive	–
NCCCCCCN	inactive	inactive	inactive	–
O=C(O)CN(CCN(CC(=O)O)CC(=O)O)CCN(CC(=O)O)CC(=O)O	inactive	inactive	inactive	–
CC(C)=CCCC(C)=CCCC(C)=CCO	inactive	–	inactive	–
CCCCNC(=O)NS(=O)(=O)c1ccc(C)cc1	inactive	–	inactive	–
